According to PubChem BioAssay (NCI):
The panel holds about 83,000 compounds, 20% with a hit somewhere; the sample as a whole holds those more often.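 Cell lines were cultured in 96-well plates, exposed to a single compound concentration, and assessed for percent growth 48 hours later.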 The source made the active and inactive calls. The calls were made as follows: active = growth percent below 10; inactive = the rest.

system: MCF7 breast; assay: NCI-60 one-dose screen, 48 h (100 = growth as untreated, 0 = no growth, -100 = all killed); details: 10 µM

**Q.** How did the growth turn out when COc1ccc(-c2cc(-c3ccc(Cl)cc3)nc(SCCCCCCC(=O)NO)n2)cc1OC was run?
**A.** 24.6% (inactive)

**Q.** With COc1cc2ncnc(NC3CCC(O)CC3)c2cc1OC (centres undefined) as the compound, how does the growth read?
**A.** 88.3% (inactive)

**Q.** Which growth does the source give for COc1cc(C)ccc1Oc1nc(Nc2ccc(N3CCOCC3)cc2)ncc1NC(=O)Nc1cc(C(F)(F)F)cc(C(F)(F)F)c1 here?
**A.** 69.3% (inactive)

**Q.** Which growth does the source give for CCC(C)[C@H](NC(C)=O)C(=O)N[C@@H](CCCNC(=N)N)C(=O)N[C@@H](CCCCN)C(=O)N[C@@H](CC1CCC(O)CC1)C(=O)NC(C(=O)N[C@@H](CCSC)C(=O)N[C@@H](CCCNC(=N)N)C(=O)N[C@@]1(C)CCC/C=C\CCC[C@@](C)(C(=O)NC(C(=O)N[C@@H](CCC(=O)O)C(=O)N[C@@H](CC(C)C)C(=O)N[C@H](C(=O)N[C@@H](CCC(=O)O)C(N)=O)C(C)C)[C@@H](C)O)NC(=O)[C@H](CCC(N)=O)NC(=O)[C@H](CC(C)C)NC(=O)[C@H](CC(C)C)NC1=O)[C@@H](C)O (some centres undefined) here?
**A.** 102% (inactive)

**Q.** How did the growth turn out when CN1C(=O)C2(Nc3cc(Cl)ccc3S2)c2cc(Cl)ccc21 (centres undefined) was run?
**A.** 75.4% (inactive)

**Q.** With CC(=O)Nc1ccc2c(c1)C(=O)c1cccc(C(=O)O)c1-2 as the compound, how does the growth read?
**A.** 105% (inactive)

**Q.** How did the growth turn out when O=C(CNc1nnc(-c2cccnc2SCc2ccccc2)s1)Nc1nc(Cl)cc(Cl)n1 was run?
**A.** 89.1% (inactive)

**Q.** Which growth does the source give for CCOC(=O)c1cc(C(=O)c2cc(OC)c(OC)c(OC)c2)n2nc(C)ccc12 here?
**A.** 21.6% (inactive)

**Q.** COc1cc(/C=C/c2cc(/C=C/c3ccc(O)c(OC)c3)[nH]c(=O)n2)ccc1O was tested. Which growth did it give?
**A.** 52.1% (inactive)
